In PubChem BioAssay (NCI):
About 79,000 compounds went through this panel and 15% of them were active in at least one assay; those are over-represented in the sample as a whole. Unmarked numbers belong to inactive results. Calls of active or inactive are those of the source. No stated cut-off is given here; in the data, active means growth inhibition above about 70%; inactive means the rest.

Experiment: NCI Yeast Anticancer Drug Screen. Data for the rad50 strain (AID 155);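 further: 0% = growth of vehicle-only cultures of the same strain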
Conditions: S. cerevisiae rad50 strain growth inhibition; at 50.0 µM; active compounds read high
How it was run: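 Relative growth inhibition (compound vs vehicle) was measured in yeast with a defined repair-gene alteration.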

First: CCC/C(=N/NC(=O)C1CCCO1)c1ccccc1 (stereo unspecified)
Second: CCOC(=O)CC1(c2ccccc2)OC(=O)c2ccccc21 (stereo unspecified)
The growth inhibition of the first is lower: -1.8% for the first, 9.05% for the second.

Compared with `O=C(Cc1ccc([N+](=O)[O-])cc1)ON1C(=O)CCC1=O`, `NC(=O)NC(=O)Cc1ccc([N+](=O)[O-])cc1` is higher in growth inhibition: -11.8% for the first, 5.1% for the second.

Going from `c1ccc(CCc2nc3ccccc3[nH]2)cc1` to `O=C1OC(/C=C/c2ccccc2)=NC/1=C\C=C\c1ccccc1`, the growth inhibition rises from -1.9% to 24.1%.

First: COc1cccc(/C=C/C(=O)c2sc(C(N)=S)nc2C)c1O
Second: CCC(=O)c1c(O)cc(O)cc1O
The growth inhibition of the first is higher: 14.2% for the first, -13.8% for the second.

Compared with `O=C1N2Cc3c4ccc5c3CN3C(=O)N6Cc7c(ccc(c7CN1C6(c1ccccc1)C23c1ccccc1)OCCOCCNCCOCCO4)OCCOCCNCCOCCO5` (stereo unspecified), `O=c1c2c(oc(=Nc3ccccc3)n1-c1ccccc1)CC1(CCCCC1)C2` is higher in growth inhibition: -31.1% for the first, 5.45% for the second.

Compared with `CCOc1ccc(CO)cc1`, `O=C(NC(Cc1ccc(O)cc1)C(=O)O)SCc1ccccc1` (stereo unspecified) is lower in growth inhibition: 8.5% for the first, -25.6% for the second.

Compared with `CC(=O)OC1(C(=O)OCC2CCCO2)CCCC1` (stereo unspecified), `CC(=O)N1N=C(c2ccc(OCC(O)CN3CCN(CC(O)COc4ccc(C5=NN(C(C)=O)C(c6ccccc6)C5)cc4)CC3)cc2)CC1c1ccccc1` (stereo unspecified) is lower in growth inhibition: -9.6% for the first, -30.6% for the second.

`CC=NC(C)(C)C` showed a growth inhibition of -7.25%.

In the case of `[O-]c1c(Cl)c(Cl)c(O[P+](c2ccccc2)(c2ccccc2)c2ccccc2)c(Cl)c1Cl`, the growth inhibition is reported as 99.2% (active).
